SMILES strings stand for the structures. Several values for one entry are separate records, joined by “and”; a condition that tells them apart may be missing. Equal entries are not always repeated. Compounds without any hit were thinned out: in the full panel of roughly 83,000, 20% have a hit.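 Cell lines were cultured in 96-well plates, exposed to a single compound concentration, and assessed for percent growth 48 hours later.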 Values without a mark were called inactive. Activity calls are given as the source filed them.

The first assay concerns COLO 205 colon. The assay can be described thus: NCI-60 one-dose screen, 48 h (100 = growth as untreated, 0 = no growth, -100 = all killed). The conditions noted are these: 0.01 µM. The procedure: Cells are grown in 96 well plates and exposed to the test compound for 48 hours. Compounds are tested at a single concentration, which is 10^-5 M for most compounds. The reported endpoint is percent growth (GI% or GIPRCNT), where numbers from 0 - 100% represent growth inhibition, and numbers from -100% - 0 represent cell death. For example, a value of 40 represents 60% growth inhibition. A value of 0 means no net growth occurred over the course of the experiment. A value of -40 indicates 40% of cells at the beginning of the experiment died by the end of the experiment. A value of -100 means all cells are dead at the end of the experiment.
NCI-60 Human Tumor Cell Lines Screen was performed using the standard one-dose NCI protocol, which is described in more detail at https://dtp.cancer.gov/discovery_development/nci-60/default.htm.
Compounds with GIPRCNT values below 10 were considered active. Activity score was based on GIPRCNT using the following formula: […]
Score is 0 for GIPRCNT values of 100 or above, 50 for GIPRCNT values of 0, and 100 for GIPRCNT values of -100.
For the compound `CC(=O)O[C@H]1C(=O)[C@@]2(C)[C@H]([C@H](OC(=O)c3ccccc3)[C@]3(O)C[C@H](OC(=O)[C@H](O)[C@@H](NC(=O)c4ccccc4)c4ccccc4)C(C)=C1C3(C)C)[C@]1(OC(C)=O)CO[C@@H]1C[C@@H]2O`, the growth was 13.4%.

Still in this assay, the particulars now being: 2.5 µM.
Regarding `CC(=O)O[C@H]1C(=O)[C@@]2(C)[C@H]([C@H](OC(=O)c3ccccc3)[C@]3(O)C[C@H](OC(=O)[C@H](O)[C@@H](NC(=O)c4ccccc4)c4ccccc4)C(C)=C1C3(C)C)[C@]1(OC(C)=O)CO[C@@H]1C[C@@H]2O`, the growth is -54.6% (active).

Still in this assay, the particulars now being: 5 µM.
As to `CC(=O)O[C@H]1C(=O)[C@@]2(C)[C@H]([C@H](OC(=O)c3ccccc3)[C@]3(O)C[C@H](OC(=O)[C@H](O)[C@@H](NC(=O)c4ccccc4)c4ccccc4)C(C)=C1C3(C)C)[C@]1(OC(C)=O)CO[C@@H]1C[C@@H]2O`, the growth was -47.9% (active).

Still in this assay, the particulars now being: 10 µM.
Consider `Cc1c(-c2ccccc2)[nH]c2ccccc12`, for which the growth was 115%.

Turning to `CN(C)CCNc1cccc2sc3ccc(O)cc3c(=O)c12`, the growth was 34.9%.

As to `S=C1SCN(CCc2ccccc2)CN1CCc1ccccc1`, the growth was 99.2%.

For the compound `N#CC(=C1C=CC(=NO)C=C1)c1ccccc1`, the growth was 30.4%.

As to `S=P(N1CC1)(N1CC1)N1CC1`, the growth is 106% and 121%.

On to `COc1cc(N)ccc1Nc1c2ccccc2nc2ccccc12`, for which the growth was 12.4%.

Regarding `NCc1c(O)ccc2ccccc12`, the growth was 105%.

As to `Cc1cc(N=C2C=CC(=[N+](C)C)C=C2)c(N)cc1N`, the growth is 95.8%.

As for `COc1ccc(N)c2c1C(=O)c1ccccc1C2=O`, the growth is 111%.

On to `CC(=O)O[C@H]1C(=O)[C@@]2(C)[C@H]([C@H](OC(=O)c3ccccc3)[C@]3(O)C[C@H](OC(=O)[C@H](O)[C@@H](NC(=O)c4ccccc4)c4ccccc4)C(C)=C1C3(C)C)[C@]1(OC(C)=O)CO[C@@H]1C[C@@H]2O`, for which the growth was 9.93% (active) and -37.3% (active).

As for `O=C1C(Cl)=C(Cl)C(Cl)(Cl)C(Cl)C1(Cl)Cl` (stereo not given), the growth was 105%.

Take `CN(C)c1ccc(/C=C/c2ccnc3ccccc23)cc1N`: the growth was 62.9%.

With `CN(CC(=O)O)c1ccc(/C=C/c2ccnc3ccccc23)cc1`, the growth was 91.2%.

For the compound `O=[N+]([O-])c1cc(S(=O)(=O)Nc2ccccc2)ccc1Cl`, the growth was 119%.

As to `O=c1[nH]cc(/C=N\Nc2ccccc2)c(=O)[nH]1`, the growth was 67.9%.

Take `O=C(O)c1ccccc1.[Ag]`: the growth was 25.8%.

Take `O=S(=O)(c1cc(Cl)ccc1O)c1cc(Cl)ccc1O`: the growth was 105%.

Turning to `COc1ccc2c(c1)[nH]c1c(/C=C/c3ccccc3)nccc12`, the growth is 14.4%.

As for `O=C(NC(=S)Nc1ccccn1)c1ccccc1`, the growth is 101%.

`COc1cccc(C(c2cc3c(cc2O)OCO3)N2CCOCC2)c1OC` (stereo not given): the growth is 111%.

On to `CCOC(=O)[C@]1(Br)CC[C@@]1(Br)C(=O)OCC`, for which the growth is 116%.

For `COc1ccc(C(C#N)=C2C=CC(=NO)C=C2)cc1`, the growth is 127%.

For `Nc1nc(N)c2cc(Sc3ccc4ccccc4c3)ccc2n1`, the growth was -71.6% (active).

Turning to `CC1CCC2(C(=O)O)CCC3(C)C(=CCC4C5(C)CC(O)C(O)C(C)(CO)C5C(O)CC43C)C2C1C` (stereo not given), the growth was 112%.

As to `Cc1cc(O)c2c(c1O)C(=O)C13C(=C2O)C(=O)C2C(O)C1C1C(O)C3C(=O)C3=C(O)c4c(O)cc(C)c(O)c4C(=O)C321` (stereo not given), the growth is -30.4% (active).

In the case of `Cn1c2nc3ccccc3c-2nc2ccccc21`, the growth is 86.7% and 83.9%.

For the compound `O=Nc1ccc(Nc2ccccc2)cc1`, the growth is 105%.

Regarding `N#C/C(=C/N1C(=O)/C(=C/c2ccc([N+](=O)[O-])cc2)SC1=S)c1nc2ccccc2s1`, the growth is 90.3%.

With `CCC(=O)Oc1ccc(/C=N/NC(N)=S)nc1`, the growth is 79.5%.

With `O=C1c2ccccc2CCC1(Br)Br`, the growth is -68.2% (active).

For `O=C(CNS(=O)(=O)Cc1ccccc1)NNc1ccccc1`, the growth was 75.2%.

Turning to `O=C1c2cccc3cc([N+](=O)[O-])cc(c23)C(=O)N1CCN1CCCC1`, the growth was -13.8% (active).

Take `Cc1cc(C)c(N2C(=O)CC(Sc3ccccc3N)C2=O)c(C)c1` (stereo not given): the growth was 84.8%.

`C=C1N(C)c2ccc(Cl)cc2C1(C)C`: the growth was 23.7%.

As to `O=C1C=CC(=O)N1c1ccc(N2C(=O)C=CC2=O)cc1`, the growth is 95.2%.

As for `CC[C@@]1(OC(=O)CN(C)C)C(=O)OCc2c1cc1n(c2=O)Cc2cc3c(N)cccc3nc2-1`, the growth was 17.5%.

Still in this assay, the particulars now being: 100 µM.
Consider `S=P(N1CC1)(N1CC1)N1CC1`, for which the growth is 78.6%.

The record behind these values is PubChem BioAssay (NCI).
